In all, about 5,500 compounds went through this assay and about 2,000 (36%) were called active. About 18% were inconclusive and are not listed. No stated cut-off is given here; in the data, active means normalized growth mostly below about 0.91 (no sharp cut-off); inconclusive means no clear call, values can overlap the other calls; inactive means mostly above about 0.92. This is one part of the list.
Assay: chemical genetic growth profiling, strain panel (AID 1159580);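 further: tested at 20 µM; growth read once vehicle control cultures reached saturation at 30 °C; 1 = growth at the plate median or of vehicle wells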
Settings: growth OD
[1] = S. cerevisiae deletion strains, locus YDL101C, strain DUN1, stronger effect = lower value
[2] = S. cerevisiae deletion strains, locus YHR030C, strain SLT2, stronger effect = lower value

Measured: normalized growth

O=S(=O)(CS(=O)(=O)Oc1ccc(Cl)c(Cl)c1)Oc1ccc(Cl)c(Cl)c1
inactive: S. cerevisiae deletion strains, locus YAR019C, strain CDC15, stronger effect = lower value 0.95 | S. cerevisiae deletion strains, locus YBL105C, strain PKC1, stronger effect = lower value 0.944 | S. cerevisiae deletion strains, locus YBR135W, strain CKS1, stronger effect = lower value 0.947 | S. cerevisiae deletion strains, locus YBR136W, strain MEC1, stronger effect = lower value 0.946 | S. cerevisiae deletion strains, locus YBR160W, strain CDC28, stronger effect = lower value 0.946 | S. cerevisiae deletion strains, locus YDL017W, strain CDC7, stronger effect = lower value 0.937 | S. cerevisiae deletion strains, locus YDL028C, strain MPS1, stronger effect = lower value 0.946 | [1] 0.971 | S. cerevisiae deletion strains, locus YDL108W, strain KIN28, stronger effect = lower value 0.937 | S. cerevisiae deletion strains, locus YDL132W, strain cdc53, stronger effect = lower value 0.968 | S. cerevisiae deletion strains, locus YDL214C, strain PRR2, stronger effect = lower value 0.986 | S. cerevisiae deletion strains, locus YDR052C, strain DBF4, stronger effect = lower value 0.937 | S. cerevisiae deletion strains, locus YDR054C, strain cdc34, stronger effect = lower value 0.932 | S. cerevisiae deletion strains, locus YDR226W, strain ADK1, stronger effect = lower value 0.913 | S. cerevisiae deletion strains, locus YDR477W, strain SNF1, stronger effect = lower value 0.966 | S. cerevisiae deletion strains, locus YER123W, strain YCK3, stronger effect = lower value 0.989 | S. cerevisiae deletion strains, locus YER133W, strain GLC7, stronger effect = lower value 0.969 | S. cerevisiae deletion strains, locus YFL009W, strain cdc4, stronger effect = lower value 0.931 | S. cerevisiae deletion strains, locus YFL029C, strain CAK1, stronger effect = lower value 0.95 | S. cerevisiae deletion strains, locus YFR003C, strain YPI1, stronger effect = lower value 0.944 | S. cerevisiae deletion strains, locus YFR019W, strain FAB1, stronger effect = lower value 0.946 | S. cerevisiae deletion strains, locus YFR028C, strain CDC14, stronger effect = lower value 0.97 | S. cerevisiae deletion strains, locus YGR040W, strain KSS1, stronger effect = lower value 0.983 | S. cerevisiae deletion strains, locus YGR052W, strain FMP48, stronger effect = lower value 1.02 | S. cerevisiae deletion strains, locus YGR092W, strain DBF2, stronger effect = lower value 0.905 | S. cerevisiae deletion strains, locus YHR079C, strain IRE1, stronger effect = lower value 0.918 | S. cerevisiae deletion strains, locus YHR082C, strain KSP1, stronger effect = lower value 1.03 | S. cerevisiae deletion strains, locus YHR205W, strain SCH9, stronger effect = lower value 0.756 | S. cerevisiae deletion strains, locus YIL147C, strain SLN1, stronger effect = lower value 0.943 | S. cerevisiae deletion strains, locus YJL095W, strain BCK1, stronger effect = lower value 0.935 | S. cerevisiae deletion strains, locus YJL128C, strain PBS2, stronger effect = lower value 0.969 | S. cerevisiae deletion strains, locus YJL157C, strain FAR1, stronger effect = lower value 0.959 | S. cerevisiae deletion strains, locus YJR016C, strain ILV3, stronger effect = lower value 0.951 | S. cerevisiae deletion strains, locus YJR066W, strain TOR1 (second series), stronger effect = lower value 0.994 | S. cerevisiae deletion strains, locus YJR066W, strain TOR1, stronger effect = lower value 1.03 | S. cerevisiae deletion strains, locus YKL048C, strain ELM1, stronger effect = lower value 0.963 | S. cerevisiae deletion strains, locus YKL067W, strain YNK1, stronger effect = lower value 0.983 | S. cerevisiae deletion strains, locus YKL101W, strain HSL1, stronger effect = lower value 0.981 | S. cerevisiae deletion strains, locus YKL193C, strain SDS22, stronger effect = lower value 0.944 | S. cerevisiae deletion strains, locus YKL203C, strain TOR2, stronger effect = lower value 1.05 | S. cerevisiae deletion strains, locus YLR113W, strain HOG1, stronger effect = lower value 0.962 | S. cerevisiae deletion strains, locus YLR133W, strain CKI1, stronger effect = lower value 0.961 | S. cerevisiae deletion strains, locus YLR403W, strain SFP1, stronger effect = lower value 0.823 | S. cerevisiae deletion strains, locus YML070W, strain DAK1, stronger effect = lower value 0.991 | S. cerevisiae deletion strains, locus YMR001C, strain CDC5, stronger effect = lower value 0.94 | S. cerevisiae deletion strains, locus YMR205C, strain PFK2 (second series), stronger effect = lower value 0.972 | S. cerevisiae deletion strains, locus YMR277W, strain FCP1, stronger effect = lower value 0.949 | S. cerevisiae deletion strains, locus YNL006W, strain LST8, stronger effect = lower value 0.967 | S. cerevisiae deletion strains, locus YNL020C, strain ARK1, stronger effect = lower value 0.955 | S. cerevisiae deletion strains, locus YNL161W, strain CBK1, stronger effect = lower value 0.949 | S. cerevisiae deletion strains, locus YNL183C, strain NPR1, stronger effect = lower value 1.09 | S. cerevisiae deletion strains, locus YNL207W, strain RIO2, stronger effect = lower value 0.941 | S. cerevisiae deletion strains, locus YNL222W, strain SSU72, stronger effect = lower value 0.955 | S. cerevisiae deletion strains, locus YNL307C, strain MCK1 (second series), stronger effect = lower value 0.961 | S. cerevisiae deletion strains, locus YOL078W, strain AVO1, stronger effect = lower value 0.946 | S. cerevisiae deletion strains, locus YOL136C, strain PFK27, stronger effect = lower value 0.949 | S. cerevisiae deletion strains, locus YOR061W, strain CKA2, stronger effect = lower value 0.984 | S. cerevisiae deletion strains, locus YOR119C, strain RIO1, stronger effect = lower value 1.05 | S. cerevisiae deletion strains, locus YOR231W, strain MKK1, stronger effect = lower value 1.07 | S. cerevisiae deletion strains, locus YOR329C, strain SCD5, stronger effect = lower value 0.951 | S. cerevisiae deletion strains, locus YPL031C, strain PHO85, stronger effect = lower value 0.948 | S. cerevisiae deletion strains, locus YPL153C, strain RAD53, stronger effect = lower value 0.974 | S. cerevisiae deletion strains, locus YPL204W, strain HRR25, stronger effect = lower value 0.945 | S. cerevisiae deletion strains, locus YPL209C, strain IPL1, stronger effect = lower value 0.949 | S. cerevisiae deletion strains, locus YPL256C, strain CLN2, stronger effect = lower value 0.945 | S. cerevisiae deletion strains, locus YPR025C, strain CCL1, stronger effect = lower value 0.956 | S. cerevisiae deletion strains, locus YPR106W, strain ISR1, stronger effect = lower value 0.942 | S. cerevisiae deletion strains, locus YPR111W, strain DBF20, stronger effect = lower value 0.938 | S. cerevisiae deletion strains, strain NNK1, stronger effect = lower value 0.956 | S. cerevisiae deletion strains, strain TSCII, stronger effect = lower value 0.945
active: [2] 0.85

O=S(=O)(Oc1cc(Cl)cc(Cl)c1)c1cccc(S(=O)(=O)Oc2cc(Cl)cc(Cl)c2)c1
inactive: S. cerevisiae deletion strains, locus YAL013W, strain DEP1, stronger effect = lower value 1.01 | S. cerevisiae deletion strains, locus YBR229C, strain ROT2, stronger effect = lower value 1.01 | S. cerevisiae deletion strains, locus YCL061C, strain MRC1, stronger effect = lower value 1.01 | [1] 1.01 | S. cerevisiae deletion strains, locus YDL134C, strain PPH21, stronger effect = lower value 1.01 | S. cerevisiae deletion strains, locus YDR150W, strain NUM1, stronger effect = lower value 1 | S. cerevisiae deletion strains, locus YEL061C, strain CIN8, stronger effect = lower value 1.01 | S. cerevisiae deletion strains, locus YGR078C, strain PAC10, stronger effect = lower value 1.02 | [2] 1.04 | S. cerevisiae deletion strains, locus YHR087W, strain rtc3, stronger effect = lower value 0.996 | S. cerevisiae deletion strains, locus YJR043C, strain POL32, stronger effect = lower value 1 | S. cerevisiae deletion strains, locus YJR075W, strain HOC1, stronger effect = lower value 0.988 | S. cerevisiae deletion strains, locus YLR039C, strain RIC1, stronger effect = lower value 1.1 | S. cerevisiae deletion strains, locus YLR058C, strain SHM2 (second series), stronger effect = lower value 0.998 | S. cerevisiae deletion strains, locus YLR085C, strain ARP6, stronger effect = lower value 1.06 | S. cerevisiae deletion strains, locus YLR262C, strain YPT6, stronger effect = lower value 1.02 | S. cerevisiae deletion strains, locus YML094W, strain GIM5, stronger effect = lower value 1.01 | S. cerevisiae deletion strains, locus YMR219W, strain ESC1, stronger effect = lower value 0.998 | S. cerevisiae deletion strains, locus YMR263W, strain SAP30, stronger effect = lower value 0.992 | S. cerevisiae deletion strains, locus YNL153C, strain GIM3, stronger effect = lower value 1.01 | S. cerevisiae deletion strains, locus YNL298W, strain CLA4 (second series), stronger effect = lower value 1.07 | S. cerevisiae deletion strains, locus YNL322C, strain KRE1, stronger effect = lower value 1.01 | S. cerevisiae deletion strains, locus YNR030W, strain Alg12, stronger effect = lower value 1.01 | S. cerevisiae deletion strains, locus YOL006C, strain TOP1, stronger effect = lower value 1.06 | S. cerevisiae deletion strains, locus YPL055C, strain LGE1, stronger effect = lower value 1.01 | S. cerevisiae deletion strains, locus YPL241C, strain CIN2, stronger effect = lower value 1.03 | S. cerevisiae deletion strains, locus YPR135W, strain CTF4, stronger effect = lower value 1.01 | S. cerevisiae strains, strain wild type, stronger effect = lower value 1.04

Reference: PubChem BioAssay AID1159580 (chemical genetic matrix, 2015)
